Experimental data taken from PubChem BioAssay (NCATS).
Calls of active or inactive are those of the source. A call without a number means that no potency is given here. The call rests on the fitted dose curve; in most records, active means well fitted inhibition curve with a large enough effect; inconclusive means small, poorly fitted or top-dose-only effect; inactive means flat fitted curve, though single readings scatter.

molecular target: DNA polymerase III PolC-type (Bacillus subtilis (strain 168)) (UniProt P13267); assay: qHTS Validation Assay for the Inhibitors of DNA Replication in Gram-Positive Bacteria (AID 485295); conditions: Gram-positive bacterial DNA replication assay; series mostly up to 57.1 µM
Procedure: B Subtilis DNA polymerase III holoenzyme complex was assayed for DNA production by fluorescent detection of the double-stranded DNA product with PicoGreen dye. The holoenzyme complex was reconstituted from the following purified protein components: DNA Polymerase III, beta subunit processivity factor, SSB single-stranded DNA binding protein, and Primase. Single-stranded, circular M13Gori was used as a substrate with dNTPs and NTPs also supplied to the substrate reagent. Compounds from the NCGC collection were incubated with the holoenzyme mixture for […] at room temperature to allow binding to occur, and then the reaction was started by the addition of substrate. After 30 min incubation at room temperature, PicoGreen solution containing EDTA was added to stop the reaction and to visualize the double-stranded DNA produced. Reaction progress was measured in a ViewLux CCD imager in fluorescence intensity mode by using 480 nm excitation and 540 nm emission filter set.
1. Thaw screening compounds.
2. Label assay plates. Prepare pipette tips, reagent reservoirs, buffers and controls.
1. Thaw Enzymes, DNA template, Nucleotides and PicoGreen dye concentrate. Thawed enzymes are stable on ice for ~1
week. Other thawed components are stable indefinitely.
2. Prepare sufficient quantities of Enzyme, Substrate and PicoGreen Quench mixes (according to Table II). For the number of
compound plates being screened.
3. Ensure that the tip wash station reservoirs have clean water and turn on recirculating chiller so that the chilled deck position
1. Load 2 uL of EDTA controls (250 mM, Background, 100 % inhibition) and 2 uL of DMSO controls (Negative control, 0%
inhibition) in the screening plates (flat-bottomed black 384-well polypropylene, Greiner Bio-one).
2. Place Enzyme mix reservoir on the chiller position of the liquid handler deck. Make sure that chiller will maintain
temperature of Enzyme mix at 4degC. Substrate mix and PicoGreen Quench can be stored at room temp.
3. Program liquid handling robotics to dispense 18 uL of Enzyme mix into assay plates. Wash tips.
4. Aspirate and dispense 2 uL of compound from compound plates, mix and Incubate at room temperature for 10 minutes.
5. Aspirate 5 ul of Substrate mix, dispense into assay plates and mix by pipetting. Wash tips.
6. Incubate at room temperature (21 +/- 1 deg C) for 20 minutes.
7. Quench reactions by addition of 25 uL PicoGreen Quench mix and mix by pipetting (using HTS robotics or bulk reagent
dispenser such as a Multidrop or uFill). Keep plates in the dark or stacked until ready to read fluorescence.
8. Read fluorescence intensity of plates on plate reader using "Fluorescein (Ex 485 nm/ Em 535 nm, 0.1s)" setting.
Potency means the concentration at half of the fitted maximal effect.

Sequence of DNA polymerase III PolC-type (Bacillus subtilis (strain 168)) (P13267 whole entry, looked up): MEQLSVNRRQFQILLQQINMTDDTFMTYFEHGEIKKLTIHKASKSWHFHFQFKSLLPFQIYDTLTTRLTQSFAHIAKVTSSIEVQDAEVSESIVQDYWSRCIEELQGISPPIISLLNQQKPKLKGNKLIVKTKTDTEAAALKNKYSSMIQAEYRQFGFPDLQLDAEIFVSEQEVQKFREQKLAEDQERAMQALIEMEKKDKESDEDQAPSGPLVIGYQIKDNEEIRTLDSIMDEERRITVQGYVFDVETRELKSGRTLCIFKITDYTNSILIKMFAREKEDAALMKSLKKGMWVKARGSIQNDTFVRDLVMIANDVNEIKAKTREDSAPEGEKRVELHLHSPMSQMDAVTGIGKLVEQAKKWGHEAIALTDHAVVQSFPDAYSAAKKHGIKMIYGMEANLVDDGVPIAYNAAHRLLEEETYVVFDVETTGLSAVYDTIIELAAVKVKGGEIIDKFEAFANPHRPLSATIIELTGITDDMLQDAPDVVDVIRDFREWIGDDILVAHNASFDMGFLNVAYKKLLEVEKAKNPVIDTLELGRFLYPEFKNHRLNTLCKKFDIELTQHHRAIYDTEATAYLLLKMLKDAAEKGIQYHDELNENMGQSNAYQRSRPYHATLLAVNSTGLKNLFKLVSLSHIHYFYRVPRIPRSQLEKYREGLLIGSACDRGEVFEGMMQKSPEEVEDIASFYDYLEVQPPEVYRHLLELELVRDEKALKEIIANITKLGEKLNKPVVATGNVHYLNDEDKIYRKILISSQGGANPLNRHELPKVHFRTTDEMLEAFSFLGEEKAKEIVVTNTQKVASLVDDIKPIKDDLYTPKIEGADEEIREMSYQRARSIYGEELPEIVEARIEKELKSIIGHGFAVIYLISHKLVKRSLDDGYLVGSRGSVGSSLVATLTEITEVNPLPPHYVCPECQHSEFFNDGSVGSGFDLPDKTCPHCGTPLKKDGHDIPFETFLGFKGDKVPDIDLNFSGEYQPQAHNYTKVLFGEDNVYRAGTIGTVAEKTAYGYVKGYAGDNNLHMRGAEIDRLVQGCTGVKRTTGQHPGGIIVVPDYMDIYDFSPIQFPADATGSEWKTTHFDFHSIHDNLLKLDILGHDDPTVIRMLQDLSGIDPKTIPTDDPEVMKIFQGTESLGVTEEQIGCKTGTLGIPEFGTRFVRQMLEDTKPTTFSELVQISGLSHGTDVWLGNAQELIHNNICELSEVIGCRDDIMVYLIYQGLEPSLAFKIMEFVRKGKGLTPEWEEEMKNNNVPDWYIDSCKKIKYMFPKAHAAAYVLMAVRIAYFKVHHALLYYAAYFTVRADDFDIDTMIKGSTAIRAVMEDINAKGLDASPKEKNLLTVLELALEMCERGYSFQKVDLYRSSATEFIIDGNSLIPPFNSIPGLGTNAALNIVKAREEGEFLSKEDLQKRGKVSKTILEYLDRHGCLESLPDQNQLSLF

SMILES	Potency
C[N+](C)(C)CC#CCOC(=O)Nc1cccc(Cl)c1	inactive
CC(N)Cc1c[nH]c2ccc(O)cc12 (stereo not given)	inactive
CCCN1CCC[C@@H](c2cccc(O)c2)C1	inactive
CC(C)(C)c1cc(C=C(C#N)C#N)cc(C(C)(C)C)c1O	inactive
c1ccc2c(N3CCNCC3)cccc2c1	inactive
C[N+]1(C)C2CCC1CC(OC(=O)c1c[nH]c3ccccc13)C2 (stereo not given)	inactive
CN(N=O)c1cc(O)ccc1O	23.8 µM (active)
CN1CCC(c2c[nH]c3ccc(O)cc23)CC1	inactive
CC(N)c1cccc(Cl)c1Cl (stereo not given)	inactive
OCc1cnc[nH]1	inactive
C=CCN1CCC23c4c5ccc(O)c4O[C@H]2C(=O)CC[C@@]3(O)C1C5 (stereo not given in full)	inactive
CC(C)(C)c1o[nH]c(=O)c1CC(N)C(=O)O (stereo not given)	inactive
COc1ccc2c(c1)C13CCCCC1C(C2)N(C)CC3 (stereo not given)	inactive
CC(N)[C@H](O)c1ccc(O)c(O)c1 (stereo not given in full)	inactive
CNc1ccc2oc(C[C@H]3O[C@@]4(CC[C@H]3C)O[C@H]([C@H](C)C(=O)c3ccc[nH]3)[C@H](C)C[C@H]4C)nc2c1C(=O)O	inactive
c1ccc2c(c1)[I+]c1ccccc1-2	inactive
c1ccc2cc(CC3=NCCN3)ccc2c1	inactive
Oc1ccc2c3c1O[C@H]1c4[nH]c5ccccc5c4C[C@@]4(O)C(C2)N(CC2CC2)CCC314 (stereo not given in full)	inactive
CCN(CCCl)Cc1ccccc1Br	inactive
CC(N)Cc1c[nH]c2ccc(OCc3cccs3)cc12 (stereo not given)	inactive

SMILES	Potency
NNC(N)=O	inactive
N#C/C(=C/c1ccc(O)c(O)c1)C(N)=S	inactive
CCCN1CCc2cc(O)cc3c2[C@H]1Cc1ccc(O)c(O)c1-3	inactive
OC1CCCCC1N1CCC(c2ccccc2)CC1 (stereo not given)	inactive
CCCN(CCC)C1Cc2cc(OC)c(OC)cc2C1	inactive
N=C(N)c1ccc(CS(=O)(=O)F)cc1	inactive
CN(N=O)c1ccc(O)c(O)c1	23.8 µM (active)
C=CCN(C1=NCCN1)c1c(Cl)cccc1Cl	inactive
C/C(O)=C(\C#N)C(=O)Nc1cc(Br)ccc1Br	inactive
CCCN(CCC)[C@@H]1CCc2cccc(O)c2C1	inactive
COC(=O)N1CCN(C(=O)Cc2ccc(Cl)c(Cl)c2)C(CN2CCCC2)C1 (stereo not given)	inactive
C[C@H](N)Cc1cccc(C(F)(F)F)c1	inactive
O=C1CC[C@@]2(O)C3Cc4ccc(O)c5c4C2(CCN3CC2CC2)[C@H]1O5 (stereo not given in full)	inactive
Cc1[nH]c2ccc(O)cc2c1CCN	inactive
C=CCN1CCc2cccc3c2[C@H]1Cc1ccc(O)c(O)c1-3	inactive
O=[N+]([O-])c1cc(O)c(O)c([N+](=O)[O-])c1	inactive
Clc1cc(I)cc(Cl)c1NC1=NCCN1	inactive
CN1CC[C@@]2(C)c3cc(O)ccc3N(C)C12 (stereo not given in full)	inactive
NCC(O)c1cc(O)c(O)cc1F (stereo not given)	inactive
CCOC(=O)c1ncn2c1[C@@H]1CCCN1C(=O)c1cc(OC)ccc1-2	inactive
